# PubChem BioAssay (Tox21)
# The source made the active and inactive calls. Where a call stands in place of a potency, no number is given. Unless noted, the call rests on the fitted dose curve; in most records, active means well fitted curve in the direction sought with a large enough effect in the repeat runs; inconclusive means weak or mixed curves; inactive means no such curve, though single readings can be large; an effect the other way counts as inactive or inconclusive.
# What was measured:
# [1] = qHTS assay to identify small molecule antagonists of the thyroid receptor (TR) signaling pathway - cell viability counter screen (AID 743064); further: nearly all actives have a fitted effect of over 50% in size; further: potency means the concentration at half of the fitted maximal effect
# Method in brief: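 Same-well viability check: GH3.TRE-Luc cells stimulated with 1 nM T3 alongside test compound for 23.5 h, followed by CellTiter-Fluor fluorescence.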
# [2] = qHTS assay to identify small molecule antagonists of the estrogen receptor alpha (ER-alpha) signaling pathway - cell viability counter screen (AID 743074; calls by dose curve;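 further: HEK293 cells carrying ER-alpha-UAS-bla reporter stimulated with 17beta-estradiol; nearly all actives have a fitted effect of over 45% in size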; further: potency means the concentration at half of the fitted maximal effect)
# [3] = qHTS assay to identify small molecule antagonists of the estrogen receptor alpha (ER-alpha) signaling pathway using the BG1 cell line - cell viability counter screen (AID 743081);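 further: compound given together with 17beta-estradiol as the ER stimulus; nearly all actives have a fitted effect of over 45% in size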; further: potency means the concentration at half of the fitted maximal effect
# [4] = qHTS assay to identify aromatase inhibitors - cell viability counter screen (AID 743084);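 further: cells stimulated with testosterone during compound exposure; nearly all actives have a fitted effect of over 55% in size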; further: potency means the concentration at half of the fitted maximal effect
# [5] = target: Aryl hydrocarbon receptor (Homo sapiens) (UniProt P35869); experiment: qHTS assay to identify small molecule that activate the aryl hydrocarbon receptor (AhR) signaling pathway (AID 743085);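 further: HG2L7.5c1 human HepG2 liver cells with stably integrated DRE-driven firefly reporter; nearly all actives have a fitted effect of over 15% in size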
# Method in brief: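 Reporter assay in engineered HepG2 line HG2L7.5c1, whose plasmid carries twenty dioxin responsive elements upstream of firefly luciferase. Treatment lasted 24 h at 37C; ONE-Glo luminescence gauged induction.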
# [6] = qHTS assay to identify small molecule that activate the aryl hydrocarbon receptor (AhR) signaling pathway - cell viability counter screen (AID 743086); further: nearly all actives have a fitted effect of over 45% in size; further: potency means the concentration at half of the fitted maximal effect
# Method in brief: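 HepG2-AhR-luc (HG2L7.5c1) cells, 4000/well, treated 24 h at 37 C with compound; viability measured as CellTiter-Fluor fluorescence after 30 min in the same wells as the luciferase read.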
# [7] = qHTS assay to identify small molecule antagonists of the peroxisome proliferator-activated receptor gamma (PPARg) signaling pathway - cell viability counter screen (AID 743194); settings: Potency: co-treated with 50 nM rosiglitazone unless noted; further: nearly all actives have a fitted effect of over 55% in size; further: potency means the concentration at half of the fitted maximal effect
# Method in brief: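 Cytotoxicity counter screen in PPARg-bla HEK293H cells, same wells as reporter assay. Compounds plus 50 nM rosiglitazone (final) for 17 h at 37 C, then viability read by CellTiter-Glo luminescence.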
# [8] = qHTS assay for small molecule agonists of the antioxidant response element (ARE) signaling pathway (AID 743202; active means well fitted activation curve with a large enough effect in the signal ratio in the repeat runs, not every such curve was filed as active; inconclusive means weak or mixed curves, or effect the other way; inactive means no such curve, though single readings can be large or run the other way; the % refers to the signal ratio; further: potency means the concentration at half of the fitted maximal effect)
# Method in brief: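 ARE-bla HepG2 cells (beta-lactamase reporter under the antioxidant response element), plated 5 hours, then exposed to compounds 16 hours at 37 C. LiveBLAzer B/G FRET substrate added for 2 hours at room temperature; fluorescence intensity read.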
# [9] = qHTS assay for small molecule agonists of the antioxidant response element (ARE) signaling pathway - cell viability counter screen (AID 743203; calls by dose curve; further: nearly all actives have a fitted effect of over 55% in size; further: potency means the concentration at half of the fitted maximal effect)
# Method in brief: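 HepG2 cells carrying ARE-driven beta-lactamase; 2,000 cells/well; 5 hrs plating; compound pinned from DMSO; 16 hrs 37C/5% CO2; CellTiter-Glo added; 30 min RT; luminescence.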
# [10] = qHTS assay for small molecule activators of the heat shock response signaling pathway - cell viability counter screen (AID 743209); further: nearly all actives have a fitted effect of over 50% in size; further: potency means the concentration at half of the fitted maximal effect
# Method in brief: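 Luminescence from CellTiter-Glo, added after the beta-lactamase FRET read, gave the viability signal. Cells were HSE-bla HeLa treated with DMSO-dissolved compounds for 5 h at 37 C following overnight plating.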
# [11] = qHTS assay for small molecule activators of the heat shock response signaling pathway (AID 743210; active means well fitted activation curve with a large enough effect in the signal ratio in the repeat runs, with a control signal flat, not every such curve was filed as active; inconclusive means weak or mixed curves; the % refers to the signal ratio; further: potency means the concentration at half of the fitted maximal effect)
# Method in brief: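 HSE-bla HeLa cells (beta-lactamase reporter under heat shock response elements), plated overnight, then exposed to compounds 5 h at 37 C; LiveBLAzer B/G FRET substrate added, 2.5 h at room temperature, fluorescence intensity read.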
# [12] = qHTS assay to identify small molecule antagonists of the thyroid receptor (TR) signaling pathway (AID 743065); further: nearly all actives have a fitted effect of over 55% in size; further: potency means the concentration at half of the fitted maximal effect
# Method in brief: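 GH3.TRE-Luc rat pituitary cells (two TREs driving luciferase) were dosed with compound, then stimulated with 1 nM T3 (final) for 23.5 h at 37 C. ONE-Glo luminescence was the read-out, with CellTiter-Fluor fluorescence as the cytotoxicity counter-screen.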
# [13] = test system: thyroid hormone receptor (rat, GH3 cells); experiment: qHTS assay to identify small molecule agonists of the thyroid receptor (TR) signaling pathway (AID 743066; calls by dose curve)
# Aromatase (Homo sapiens) = Aromatase (Homo sapiens) (UniProt P11511); experiment: qHTS assay to identify aromatase inhibitors (AID 743083); further: nearly all actives have a fitted effect of over 55% in size; further: potency means the concentration at half of the fitted maximal effect
# [14] = target: Estrogen receptor (Homo sapiens) (UniProt P03372); experiment: qHTS assay to identify small molecule agonists of the estrogen receptor alpha (ER-alpha) signaling pathway (AID 743075; calls by dose curve)
# [15] = qHTS assay to identify small molecule antagonists of the estrogen receptor alpha (ER-alpha) signaling pathway using the BG1 cell line (AID 743080; calls by dose curve;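 further: BG1 cells stimulated with 17beta-estradiol alongside compound; nearly all actives have a fitted effect of over 25% in size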; further: potency means the concentration at half of the fitted maximal effect)
# Method in brief: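 Endogenous full-length ER-alpha in BG1-Luc-4E2 cells drives a stably integrated 4×ERE luciferase gene; compounds were tested against 17beta-estradiol over 21.5 h, with luminescence and multiplexed viability fluorescence recorded.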
# [16] = target: Estrogen receptor (Homo sapiens) (UniProt P03372); experiment: qHTS assay to identify small molecule antagonists of the estrogen receptor alpha (ER-alpha) signaling pathway (AID 743069; active means well fitted curve in the direction sought with a large enough effect in the signal ratio in the repeat runs, not every such curve was filed as active; inconclusive means weak or mixed curves, or effect the other way; inactive means no such curve, though single readings can be large or run the other way; the % refers to the signal ratio; further: potency means the concentration at half of the fitted maximal effect)
# Method in brief: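 HEK293 ER-alpha-UAS-bla GripTite cells, held overnight in 2% charcoal-stripped FBS, 5,000 cells/well, preincubated 4 h, then compound plus 17beta-estradiol for 18 h at 37C. Beta-lactamase read by LiveBLAzer B/G FRET substrate, 2 h at room temperature.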
# [17] = target: Estrogen receptor (Homo sapiens) (UniProt P03372); experiment: qHTS assay to identify small molecule agonists of the estrogen receptor alpha (ER-alpha) signaling pathway using the BG1 cell line (AID 743079); settings: BG1Luc4E2 cells, ERE-luciferase agonist, 22 h; activation: at 70.3 µM (top of the series); further: nearly all actives have a fitted effect of over 20% in size; further: potency means the concentration at half of the fitted maximal effect
# [18] = target: Peroxisome proliferator-activated receptor gamma (Homo sapiens) (UniProt P37231); experiment: qHTS assay to identify small molecule agonists of the peroxisome proliferator-activated receptor gamma (PPARg) signaling pathway (AID 743094; active means well fitted activation curve with a large enough effect in the signal ratio in the repeat runs, not every such curve was filed as active; inconclusive means weak or mixed curves, or effect the other way; inactive means no such curve, though single readings can be large or run the other way; the % refers to the signal ratio)
# Method in brief: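 Beta-lactamase FRET fluorescence was the read-out after a 1 h room-temperature substrate step, following 17 h compound treatment at 37C of HEK293H cells expressing a UAS-driven bla reporter responsive to PPARg.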
# [19] = target: Peroxisome proliferator-activated receptor gamma (Homo sapiens) (UniProt P37231); experiment: qHTS assay to identify small molecule antagonists of the peroxisome proliferator-activated receptor gamma (PPARg) signaling pathway (AID 743191; calls by dose curve; further: nearly all actives have a fitted effect of over 30% in size; further: potency means the concentration at half of the fitted maximal effect)
# Method in brief: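 GeneBLAzer PPARg UAS-bla HEK293H cells, 5 h post-plating, exposed to compounds 17 h at 37C. LiveBLAzer B/G FRET substrate added for 1 h at room temperature; beta-lactamase reporter read by fluorescence intensity.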
# Chain of Peroxisome proliferator-activated receptor gamma (Homo sapiens) (P37231 whole entry, looked up): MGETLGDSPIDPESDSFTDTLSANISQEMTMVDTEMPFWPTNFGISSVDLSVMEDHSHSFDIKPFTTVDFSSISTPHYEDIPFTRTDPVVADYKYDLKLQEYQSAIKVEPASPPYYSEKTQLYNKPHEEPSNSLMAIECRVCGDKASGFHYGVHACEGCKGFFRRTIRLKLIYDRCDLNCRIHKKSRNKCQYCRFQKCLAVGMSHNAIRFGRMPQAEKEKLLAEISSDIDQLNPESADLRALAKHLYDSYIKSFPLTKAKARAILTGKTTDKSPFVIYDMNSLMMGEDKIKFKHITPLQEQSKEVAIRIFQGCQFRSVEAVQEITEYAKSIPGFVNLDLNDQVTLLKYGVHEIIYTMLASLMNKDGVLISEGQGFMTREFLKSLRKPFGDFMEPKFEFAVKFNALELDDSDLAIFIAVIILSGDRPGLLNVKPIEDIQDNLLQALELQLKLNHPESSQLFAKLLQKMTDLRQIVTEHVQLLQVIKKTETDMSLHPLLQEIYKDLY
# Chain of Aryl hydrocarbon receptor (Homo sapiens) (P35869 whole entry, looked up): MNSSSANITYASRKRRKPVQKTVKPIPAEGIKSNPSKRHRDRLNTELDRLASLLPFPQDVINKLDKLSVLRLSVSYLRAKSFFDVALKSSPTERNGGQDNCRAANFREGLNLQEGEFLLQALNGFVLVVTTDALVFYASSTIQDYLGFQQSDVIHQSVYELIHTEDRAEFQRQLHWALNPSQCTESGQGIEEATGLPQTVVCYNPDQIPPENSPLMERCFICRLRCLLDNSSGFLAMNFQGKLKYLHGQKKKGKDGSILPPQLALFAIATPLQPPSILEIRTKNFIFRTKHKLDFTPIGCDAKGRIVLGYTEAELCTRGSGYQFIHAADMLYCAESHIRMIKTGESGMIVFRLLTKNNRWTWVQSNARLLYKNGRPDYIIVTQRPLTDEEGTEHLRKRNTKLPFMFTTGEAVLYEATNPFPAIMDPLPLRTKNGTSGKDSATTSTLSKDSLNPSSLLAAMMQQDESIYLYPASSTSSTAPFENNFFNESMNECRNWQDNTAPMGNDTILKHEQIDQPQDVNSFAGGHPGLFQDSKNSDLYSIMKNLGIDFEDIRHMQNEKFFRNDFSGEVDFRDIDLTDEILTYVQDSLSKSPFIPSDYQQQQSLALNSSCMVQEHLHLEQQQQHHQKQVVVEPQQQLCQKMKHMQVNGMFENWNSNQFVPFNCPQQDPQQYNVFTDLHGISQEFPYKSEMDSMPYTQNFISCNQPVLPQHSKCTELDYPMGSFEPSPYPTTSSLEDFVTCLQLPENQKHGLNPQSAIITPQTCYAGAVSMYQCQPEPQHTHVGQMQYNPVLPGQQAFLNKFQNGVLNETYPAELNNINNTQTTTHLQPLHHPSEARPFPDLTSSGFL
# Chain of Aromatase (Homo sapiens) (P11511 whole entry, looked up): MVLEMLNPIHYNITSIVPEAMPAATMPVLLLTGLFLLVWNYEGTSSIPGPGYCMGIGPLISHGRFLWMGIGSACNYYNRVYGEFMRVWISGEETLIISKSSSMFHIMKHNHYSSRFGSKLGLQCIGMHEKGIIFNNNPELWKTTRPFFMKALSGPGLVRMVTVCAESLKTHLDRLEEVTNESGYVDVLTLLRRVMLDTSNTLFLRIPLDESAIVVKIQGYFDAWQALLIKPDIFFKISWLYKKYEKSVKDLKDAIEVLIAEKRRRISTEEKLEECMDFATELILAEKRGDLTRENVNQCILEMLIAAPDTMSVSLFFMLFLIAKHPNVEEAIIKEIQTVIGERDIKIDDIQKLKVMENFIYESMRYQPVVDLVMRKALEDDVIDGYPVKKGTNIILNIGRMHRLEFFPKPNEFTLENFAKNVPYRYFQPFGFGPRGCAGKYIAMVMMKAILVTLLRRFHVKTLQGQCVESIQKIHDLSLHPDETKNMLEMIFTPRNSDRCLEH
# Chain of Estrogen receptor (Homo sapiens) (P03372 whole entry, looked up): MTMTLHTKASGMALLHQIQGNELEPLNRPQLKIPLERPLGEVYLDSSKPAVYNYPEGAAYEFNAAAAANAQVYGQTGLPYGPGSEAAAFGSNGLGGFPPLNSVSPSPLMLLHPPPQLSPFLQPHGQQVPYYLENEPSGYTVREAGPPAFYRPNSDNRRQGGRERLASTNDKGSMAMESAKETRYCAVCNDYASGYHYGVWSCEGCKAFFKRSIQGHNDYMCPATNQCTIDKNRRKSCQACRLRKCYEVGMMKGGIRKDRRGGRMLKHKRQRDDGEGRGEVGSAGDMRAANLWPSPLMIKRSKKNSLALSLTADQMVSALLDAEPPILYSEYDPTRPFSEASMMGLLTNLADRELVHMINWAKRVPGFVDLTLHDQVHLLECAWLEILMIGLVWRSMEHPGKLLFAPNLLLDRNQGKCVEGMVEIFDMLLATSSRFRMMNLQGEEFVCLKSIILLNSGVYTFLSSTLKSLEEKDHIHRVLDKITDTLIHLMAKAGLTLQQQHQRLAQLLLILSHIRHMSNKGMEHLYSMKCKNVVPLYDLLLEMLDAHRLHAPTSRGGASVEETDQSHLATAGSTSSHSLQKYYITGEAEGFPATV
Structure (SMILES),Potency [1],Potency [2],Potency [3],Potency [4],Potency [5],Potency [6],Potency [7],Potency [8],Potency [9],Potency [10],Potency [11],Potency [12],Potency [13],Potency (Aromatase (Homo sapiens)),Potency [14],Potency [15],Potency [16],Potency [17],Potency [18],Potency [19]
CCc1cccc(C)c1N(C(=O)CCl)[C@@H](C)COC,inactive,inactive,inactive,inactive,inactive,inactive,inactive,9.69 µM (active),inactive,inactive,inactive,,,,,,,,,
CN=C=O,,inactive,inactive,inactive,inactive,inactive,inactive,inactive,inactive,inactive,,inactive,inactive,inactive,,,,,,
O.O.O.O.O.O.O=S(=O)([O-])[O-].[Ni+2],inactive,inactive,inactive,inactive,inactive,,inactive,,inactive,inactive,,,,inactive,,,,,,
CC1(C)[C@H](/C=C2\CCSC2=O)[C@@H]1C(=O)OCc1coc(Cc2ccccc2)c1,,inactive,inactive,inactive,inactive,inactive,inactive,,,inactive,,43.3 µM (active),inactive,inactive,inactive,68.6 µM (active),,,,
c1ccc(Nc2ccc(Nc3ccccc3)cc2)cc1,,inactive,inactive,,,inactive,inactive,,60.9 µM (active),24.4 µM (active),,9.65 µM (active),inactive,inactive,,,1.73 µM [inconclusive] (active),6.09 µM (active),,
Oc1cccc(Cl)c1Cl,,inactive,inactive,inactive,inactive,inactive,,inactive,inactive,inactive,inactive,inactive,inactive,inactive,inactive,inactive,,inactive,inactive,
O=S(=O)(NS(=O)(=O)C(F)(F)F)C(F)(F)F,inactive,inactive,inactive,inactive,,,inactive,,inactive,inactive,,,,,,,,,,
CNC(=O)/C=C(\C)OP(=O)(OC)OC,,inactive,inactive,inactive,inactive,inactive,,inactive,inactive,inactive,inactive,inactive,inactive,inactive,inactive,inactive,inactive,inactive,inactive,inactive
CCOP(=S)(NC(C)C)Oc1ccccc1C(=O)OC(C)C (configuration not stated),,,inactive,inactive,,inactive,inactive,54.5 µM (active),,inactive,inactive,54.5 µM (active),inactive,38.6 µM (active),inactive,,inactive,inactive,,inactive
O=C(Cl)c1ccccc1F,,inactive,inactive,inactive,inactive,inactive,inactive,inactive,inactive,inactive,inactive,inactive,inactive,inactive,inactive,inactive,,inactive,,inactive
CC[C@H](C)[C@H]1O[C@]2(C=C[C@@H]1C)C[C@@H]1C[C@@H](C/C=C(\C)[C@@H](O[C@H]3C[C@H](OC)[C@@H](O[C@H]4C[C@H](OC)[C@@H](NC)[C@H](C)O4)[C@H](C)O3)[C@@H](C)/C=C/C=C3\CO[C@@H]4[C@H](O)C(C)=C[C@@H](C(=O)O1)[C@]34O)O2,1.22 µM (active),13.8 µM (active),30.6 µM (active),9.69 µM (active),inactive,4.33 µM (active),2.45 µM (active),,4.33 µM (active),13.8 µM (active),,,,4.86 µM (active),,,,,,
CSSC,,inactive,inactive,,,inactive,,inactive,inactive,inactive,inactive,inactive,inactive,,,,,,,
CC(=O)[O][Sn]([c]1ccccc1)([c]1ccccc1)[c]1ccccc1,0.172 µM (active),0.195 µM (active),3.86 µM (active),0.344 µM (active),inactive,0.77 µM (active),0.138 µM (active),,0.0344 µM (active),15.5 µM (active),,,,,,,,,,
O.O.O.O.O.O.O.O=S(=O)([O-])[O-].[Co+2],inactive,,inactive,inactive,inactive,inactive,,,inactive,inactive,,,,inactive,,,,,,
CCOP(=O)(Sc1ccccc1)Sc1ccccc1,inactive,inactive,inactive,inactive,inactive,inactive,inactive,,inactive,inactive,,,,,inactive,,,,,54.9 µM (active)
COc1ccc2c3c1O[C@H]1[C@H](O)CC[C@H]4[C@@H](C2)N(C)CC[C@@]341,inactive,inactive,inactive,inactive,inactive,inactive,inactive,,inactive,,,,,inactive,,,,,inactive,inactive
Nc1nc(N)c(N)c(N)n1,,inactive,,,,,inactive,inactive,inactive,inactive,inactive,inactive,inactive,inactive,,inactive,,,inactive,inactive
CN1CCc2cc3c(cc2C1O)OCO3 (configuration not stated),,inactive,,,inactive,,inactive,,inactive,inactive,39.1 µM (active),inactive,inactive,inactive,,,,,,
COC(=O)C(C)N(C(=O)c1ccco1)c1c(C)cccc1C (configuration not stated),,inactive,inactive,inactive,inactive,,,inactive,inactive,inactive,inactive,inactive,inactive,inactive,inactive,,inactive,inactive,inactive,inactive
